# Screening data deposited in PubChem by National Center for Advancing Translational Sciences (NCATS).
# An excerpt weighted towards active compounds, which were near 0.74% of everything screened.
# Akt phos inh: HTS Assay for Inhibitors of Akt Phophorylation: Primary Screen | Neuro2A IGF-stimulated pAkt S473 HTRF, 20 min; stronger effect = lower value | activity change, % for hits at 50 µM | 360,000 tested, 0.32% active; in the data active = activity change below about -80%; inconclusive = mostly about -51% to -80%; note: % is set by controls: 0 for no effect and ±100 for the full control effect
#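 Single-point screen (50 µM final compound) in Neuro2A cells stimulated 20 min with 6 nM IGF at 37 deg C. After lysis, Ser473-phosphorylated Akt read by HTRF (ex 330 nm, em 615/665 nm) as the 665/615 ratio.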
# Vif-APOBEC3F blk: qHTS for Inhibitors of Vif-A3F Interactions: qHTS. 390,000 tested, 0.2% active. Potency, µM (top dose mostly 46.1 µM), for inactives: top-dose activity, negative = active. AID 602313, 2012. HeLa A3F-eYFP + Vif (tagged APOBEC3F with the HIV-1 protein that degrades it), YFP fluorescence increase; note: potency is the fitted concentration of half-maximal effect; % of control where 0% means no effect; nearly all actives have a fitted effect of over 65% in size
#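 Fluorescence increase (Ex 488/Em 500-530) after overnight compound treatment at 37 deg C flags inhibition of Vif-driven A3F-eYFP loss in stable HeLa A3F-eYFP/Vif cells seeded overnight beforehand.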
# Glioma ERSR ind: qHTS for Inducers of the Endoplasmic Reticulum Stress Response (ERSR) in Human Glioma: qHTS; 420,000 tested, 0.02% active; U87-MG GRP78 promoter luciferase reporter, 16 h; Potency, µM, without a hit: at the top dose activation, most hits filed as activators; note: potency is the fitted concentration of half-maximal effect; series mostly up to about 76 µM; % of control where 0% means no effect; nearly all actives have a fitted effect of over 35% in size
#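 Stably transfected U87-MG human glioma cells carrying a GRP78-based luminescent sensor were seeded at 1000 cells/well, pin-dosed with compounds and incubated 16 h. Luciferase reagent was then added, and end-point luminescence was read after 10 min at room temperature.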
# PINK1 modulator: A Quantitative High throughput Screen to Identify Chemical Modulators of PINK1 Expression. PINK1 immunofluorescence, high-content cytometry, 24 h. Potency, µM (top dose mostly 76.6 µM), without a hit: at the top dose activation (PINK1 increase), usual class: activators. 410,000 tested, 0.2% active. AID 624263, 2012; active = well fitted activation curve with a large enough effect; inconclusive = small, poorly fitted or top-dose-only effect; cell line not stated here; note: potency is the fitted concentration of half-maximal effect; % of control where 0% means no effect; nearly all actives have a fitted effect of over 65% in size
#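 Readout is PINK1 immunofluorescence, quantified alongside mitochondrial, cell and nuclear markers by laser-scanning microplate cytometry. Cells from a stable line were exposed to compound titrations (5 concentrations) for 24 hours, with CCCP controls.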
# Vif-APOBEC3G blk: qHTS for Inhibitors of Vif-A3G Interactions: qHTS; DNA dC->dU-editing enzyme APOBEC-3G (Homo sapiens), Q9HC16; HeLa A3G-eYFP + Vif (tagged APOBEC3G with the HIV-1 protein that degrades it), YFP fluorescence, overnight; Potency, µM (top dose mostly 46.1 µM), for inactives: at the top dose activity, negative = active, actives largely listed as inhibitors; 410,000 tested, 0.076% active; note: potency is the fitted concentration of half-maximal effect; % is set by controls: 0 for no effect and ±100 for the full control effect; nearly all actives have a fitted effect of over 60% in size
# Target sequence (Q9HC16 whole entry, looked up): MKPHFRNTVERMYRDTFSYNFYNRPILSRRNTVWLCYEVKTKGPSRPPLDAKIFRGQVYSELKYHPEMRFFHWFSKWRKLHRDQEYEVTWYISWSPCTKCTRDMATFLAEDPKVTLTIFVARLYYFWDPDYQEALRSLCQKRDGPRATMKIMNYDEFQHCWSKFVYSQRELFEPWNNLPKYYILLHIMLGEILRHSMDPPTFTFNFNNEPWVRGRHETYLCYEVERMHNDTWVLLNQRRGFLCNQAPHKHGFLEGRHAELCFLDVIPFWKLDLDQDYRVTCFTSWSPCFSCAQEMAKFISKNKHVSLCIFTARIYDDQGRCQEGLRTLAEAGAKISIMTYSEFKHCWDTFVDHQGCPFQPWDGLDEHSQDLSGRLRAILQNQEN
#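 Read-out is eYFP fluorescence (Ex 488/Em 500-530) from Vif-expressing HeLa A3G-eYFP cells; more signal means A3G escaped Vif-mediated degradation. Cells plated overnight, compound pinned in, incubated overnight at 37 deg C.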
# LDHA block: qHTS assay for inhibitors of human lactate dehydrogenase | purified LDHA, NADH/diaphorase-resazurin fluorescence; stronger effect = lower value | AID 1347041, 2019 | 480,000 tested, 0.15% active | activity change, % (values are at about 110 or 230 µM); in the data active = activity change below about -30%; inconclusive = mostly about -25% to -30%;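 note: plate controls were DMSO wells for no effect and wells without enzyme for full effect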
#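 Enzyme activity of human lactate dehydrogenase 5 (2 nM; 0.06 mM NADH, 0.2 mM pyruvate, 5 min, RT) is measured via a resazurin/diaphorase fluorescence readout of residual NADH.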
# * hit, by the source's call; i = inactive; ? = inconclusive; . = no result given; [ ] = dose if it differs, or a comment. Unless noted, calls come from the whole dose curve; as a rule, active = well fitted curve in the direction sought with a large enough effect; inconclusive = small, poorly fitted or top-dose-only effect, or another doubt; inactive = no such curve, though single readings can be large; an effect the other way counts as inactive or inconclusive.
SMILES,Akt phos inh,Vif-APOBEC3F blk,Glioma ERSR ind,PINK1 modulator,Vif-APOBEC3G blk,LDHA block
COC(=O)c1cc(NS(=O)(=O)c2ccc3ccccc3c2)cc(C(=O)OC)c1,.,.,.,.,.,0.1
O=C(NC(=S)Nc1cccc(Cl)c1N1CCCCC1)c1ccc2c(c1)OCCO2,i,?,-2.3%,6.5%,-17.7%,-5.1
Cc1cccc(Nc2nnc(SC/C(O)=C(\C#N)c3nc4ccccc4[nH]3)s2)c1,i,22.4µM*,7.8%,0.6%,-26.9%,-1.0
COCCSc1nnc(NC(=O)Cc2ccc(OC)cc2)s1,i,-2.4%,3.9%,-0.2%,0.9%,-0.4
COC(=O)Nc1nc(-c2ccccc2)c(C(=O)c2ccc(Cl)cc2)s1,-85.6%*,2.7%,-9.3%,6.2%,-33.5%,-7.8
C=CCn1c(=O)c2c(nc(-n3nc(C)c(C)c3C)n2CC(=C)C)n(C)c1=O,.,.,.,.,.,-32.4*
CN1CC(c2ccccn2)C2(SC(=S)N(Cc3ccccc3)C2=O)C12C(=O)Nc1ccccc12 (stereo not drawn),-83.8%*,-7.2%,-1.3%,-6.1%[38.3 µM],4.4%,4.6
COc1ccc(C(=O)Nc2nc3ccc(S(C)(=O)=O)cc3s2)cc1,-85.0%*,0.1%,-1.2%,3.4%,-1.3%,-1.7
O=C(Nc1nc2c(F)cc(F)cc2s1)c1ccc(S(=O)(=O)N2CCc3ccccc32)cc1,.,-0.7%,-5.1%,15.8µM*,3.2%,-5.0
CCCCc1nnc(NC(=O)Cc2ccc(OC)c(S(=O)(=O)N3CCOCC3)c2)s1,i,1.0%,-4.0%,1.3%,-1.0%,-0.6
Cc1ccc(C(=O)CSc2nc3cccnc3n2C)cc1,-106.0%*,4.3%,-0.4%,0.7%,-1.4%,-6.2
COc1ccc(-c2c(C)c3cc(OS(C)(=O)=O)ccc3oc2=O)cc1,.,.,.,.,.,3.8
O=C(c1ccc(Br)cc1)N(C1CCCCC1)C1CCCCC1,.,.,.,.,.,8.9
CCOC(=O)c1cnn(-c2ccccn2)c1N,i,-5.7%,6.2%,3.5%,-0.9%,1.3
O=C(c1ccccc1)N1CCC(c2nc(-c3ccc(S(=O)(=O)N4CCOCC4)cc3)no2)CC1,i,-12.2%,-4.6%,1.0%,-0.4%,-6.6
Cc1ccc(COC(=O)c2ccc(C(=O)c3ccccc3)cc2)cc1,.,.,.,.,.,11.5
CC1CCc2c(sc(NC(=O)c3cccs3)c2C(=O)O)C1 (stereo not drawn),i,9.7%,2.3%,-2.4%,2.1%,-39.6*
Cc1ccc(-c2nc(CC(=O)NCCc3ccccc3F)cs2)o1,.,.,.,.,.,-33.2*
N#C/C(=C/c1ccc(-c2cccc(Cl)c2Cl)o1)C(=O)c1ccccc1,.,.,.,.,.,11.5
O=c1[nH]nc(SCc2nc(-c3ccc(Cl)cc3)no2)n2nc(-c3ccco3)cc12,.,.,.,.,.,-12.8
COc1ccc(Cc2c(-c3ccc(C)cc3)nc3ccc(Cl)cn23)c(C)c1,i,.,3.4%,31.6µM*,-13.0%,-10.5
CCCCOC(=O)Nc1ccc(OC)cc1S(=O)(=O)N1CCOCC1,-109.5%*,4.5%,-3.6%,-1.3%,1.5%,-4.3
O=C(CN1CCN(c2ccccc2)CC1)Nc1c(C(=O)C2CC2)oc2ccccc12,i,-4.4%,-5.2%,1.3%,-4.1%,-5.5
COc1ccc(-n2cnnc2)cc1,-122.7%*,-15.3%,-2.6%,0.4%,2.3%,-1.5
O=C(OCCOCCN=C1NS(=O)(=O)c2ccccc21)c1ccncc1,-106.7%*,-12.0%,0.9%,1.4%,2.1%,-6.1
SMILES,Akt phos inh,Vif-APOBEC3F blk,Glioma ERSR ind,PINK1 modulator,Vif-APOBEC3G blk,LDHA block
Cc1cc2oc3ccc(NCCCn4ccnc4)cc3c(=O)c2cc1C,i,22.4µM*,-11.1%,8.6%,?,2.8
O=S(=O)(/C=C/c1ccccc1)n1cnc2ccccc21,-117.8%*,-12.1%,5.9%,1.0%,1.2%,-6.6
O=C(Nc1ccc(Cl)c(Cl)c1)Nc1nnc(CSc2ccccc2)s1,i,-32.3%,-4.2%,10µM*,-3.0%,-0.4
O=C(c1ccccc1)N1CCCCC(S(=O)(=O)c2ccc3ccccc3c2)C1=O (stereo not drawn),i,-6.3%,-2.4%,5.01µM*,-1.9%,9.0
O=C1CC(c2ccc(F)c(F)c2)c2cc(Br)c3ccccc3c2N1 (stereo not drawn),.,.,.,.,.,-0.1
CCOCC(=O)Nc1nnc(SCCOC)s1,-85.5%*,-1.7%,0.2%,-0.9%,0.3%,-2.1
CCOC(=O)c1c(NC(=O)c2ccc(S(=O)(=O)N3CCC(C)CC3)cc2)sc2c1CCN(C)C2,.,10µM*,-10.8%,20.8%,?,-2.7
O=C(Nc1ccccc1-c1nc2ccccc2[nH]1)c1ccc(N2C(=O)CCC2=O)cc1,i,11.2µM*,-4.5%,?,?,-6.0
Cc1cc(C(=O)OCC(=O)c2cc(C)n(C)c2C)c2ccccc2n1,.,.,.,.,.,-15.8
CCOc1cccc2cc(C(=O)NCc3cccnc3)c(=O)oc12,i,-5.7%,-0.7%,11.2µM*,0.9%,-5.3
Cc1cc(=O)oc2cc(NC(=O)Cc3ccc(Cl)cc3)ccc12,.,.,.,.,.,-2.5
CC(=O)Nc1ccc(OCC(O)Cn2cnc3ccccc32)cc1 (stereo not drawn),i,0.1%,-2.3%,-0.7%,1.8%,-6.7
CC(C)N1CCc2c(sc(NC(=O)c3cc4cc([N+](=O)[O-])ccc4s3)c2C(N)=O)C1,i,?,-7.8%,-1.4%,8.91µM*,1.3
NC(=O)c1c(NC(=O)CN2CCN(C(=O)C3CCCO3)CC2)sc2c1CCC2 (stereo not drawn),.,.,.,.,.,3.8
Cc1ccc(SC2=C(Sc3ccc(C)cc3)C(=O)c3ccccc3C2=O)cc1,i,8.91µM*,5.3%,?,-9.8%,41.7
CN1CCC(OC(=O)c2ccc(Cl)cc2Cl)CC1,i,-5.9%,-4.1%,0.0%,2.7%,-5.3
O=S(=O)(NCCC1=CCCCC1)c1cccc2nsnc12,i,-3.9%,-8.2%,6.8%[38.3 µM],-1.1%,-5.5
Cc1oc(-c2nc(C#N)c(NCC3CCCO3)o2)cc1S(=O)(=O)N1CCCCCC1 (stereo not drawn),.,.,.,.,.,10.9
CCS(=O)(=O)N1CCN(C(C)CCc2ccccc2)CC1 (stereo not drawn),i,2.0%,-5.4%,1.3%,2.4%,-19.0
Oc1ccc(-c2nc(-c3ccc(F)cc3)cs2)cc1,.,.,.,.,.,4.5
CC(C)N1CCc2c(sc(NC(=O)c3ccc4ccccc4c3)c2C(N)=O)C1,i,?,-5.2%,11.5%,?,2.1
